Assay results from the supplement of paper PMC9694430.

Key:
Assay in all cases: thermal shift delta Tm vs DMSO control; higher = stronger stabilization (binding)
Settings in all cases: 12.5 µM; protein concentration 2 µM
[1] = tested on: LOC_OS01G01410-cb001
Outline: (§1)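 Heating from 25°C to 95°C at 0.05°C/s, fluorescence was recorded for 19.5 μl wells of 2 μM E. coli-expressed, purified rice kinase domain in 100 mM potassium phosphate pH 7.5, 150 mM NaCl, 10% glycerol and 5 × SYPRO Orange with compound in DMSO. Boltzmann fits gave melting temperatures for this differential scanning fluorimetry assay. The shift reported is the mean of three replicates against the DMSO-only protein.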

[2] = tested on: LOC_OS01G02750-cb003
Outline: as §1

[3] = tested on: LOC_OS01G10900-cb004
Outline: as §1

[4] = tested on: LOC_OS01G13800-cb001
Outline: as §1

[5] = tested on: LOC_OS01G14860-cb001
Outline: as §1

[6] = tested on: LOC_OS01G21960-cb002
Outline: as §1

[7] = tested on: LOC_OS01G39600-cb002
Outline: as §1

[8] = tested on: LOC_OS01G48390-cb002
Outline: as §1

[9] = tested on: LOC_OS01G51400-cb002
Outline: as §1

[10] = tested on: T1, LOC_OS01G52050-cb004
T1 sequence (whole entry): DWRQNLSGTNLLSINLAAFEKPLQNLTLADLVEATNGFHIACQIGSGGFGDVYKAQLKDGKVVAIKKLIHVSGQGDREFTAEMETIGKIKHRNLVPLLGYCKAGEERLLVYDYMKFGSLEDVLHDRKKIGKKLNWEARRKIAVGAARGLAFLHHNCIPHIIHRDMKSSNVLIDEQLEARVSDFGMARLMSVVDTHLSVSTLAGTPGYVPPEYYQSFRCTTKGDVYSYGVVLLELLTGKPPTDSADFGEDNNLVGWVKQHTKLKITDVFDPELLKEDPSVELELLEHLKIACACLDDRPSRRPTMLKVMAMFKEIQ
Outline: as §1
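Further: purified Escherichia coli-expressed rice kinase domain construct.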

SMILES | thermal shift delta Tm [1] [°C] | thermal shift delta Tm [2] [°C] | thermal shift delta Tm [3] [°C] | thermal shift delta Tm [4] [°C] | thermal shift delta Tm [5] [°C] | thermal shift delta Tm [6] [°C] | thermal shift delta Tm [7] [°C] | thermal shift delta Tm [8] [°C] | thermal shift delta Tm [9] [°C] | thermal shift delta Tm [10] [°C]
COc1ccc(-c2nc(N3CCOCC3)c3sc(CN(C)c4ncc(C(=O)NO)cn4)cc3n2)cn1 | 0.62 | 1.67 | 0.67 | 0.23 | 0.42 | 0.88 | 0.28 | 0.53 | 0.43 | -0.17
Cc1cnc(NC(=O)Nc2cc(Br)c(C)cc2OC[C@@H]2CNCCO2)cn1 | 0.41 | 0.39 | 0.37 | -0.12 | 0.81 | 0.58 | 0.24 | 1.82 | 0.02 | 2.33
COc1cccc2cc(-c3nc([C@H]4CC[C@H](C(=O)O)CC4)n4ncnc(N)c34)[nH]c12 | 0.94 | 0.05 | 0.36 | -0.29 | 0.44 | 0.7 | 0.94 | 0.31 | 0.16 | 0.07
C=CC(=O)Nc1cccc(Oc2nc(Nc3ccc(N4CCN(C)CC4)cc3OC)ncc2Cl)c1 | 0.1 | -0.5 | 0.47 | 0.58 | 0.25 | 0.29 | 0.93 | 1.75 | 0.48 | 0.54
O=C(/C=C/c1ccc(O)c(O)c1)c1ccc(O)cc1O [Butein] | 3.34 | 6.05 | 1.41 | 1.88 | 4.26 | 3.26 | 4.11 | 1.83 | 2.14 | 9.01
CCCCOc1c(C(=O)c2c(F)cc(C)cc2F)c[nH]c2nncc1-2 | 1.01 | 0.64 | 1.09 | 0.41 | 2.54 | 1.36 | 0.07 | 0.94 | 0 | 0.38
C[C@]1(O)C[C@@H](c2nc(-c3ccc4ccc(-c5ccccc5)nc4c3)c3c(N)nccn32)C1 [Linsitinib (OSI-906)] | 1.14 | -0.88 | 0.14 | 0.82 | 0.26 | 0.9 | 1.68 | 0.41 | 0.44 | -0.16
c1cn2cc(-c3ccc4cn[nH]c4c3)nc(Nc3ccc(N4CCOCC4)cc3)c2n1 [Entospletinib (GS-9973)] | 2.35 | 3.16 | 0.19 | -0.33 | 1.77 | 1.76 | 4.22 | 0.98 | -0.11 | 3.88
COCCNCc1ccc(-c2cc3nccc(Oc4ccc(NC(=O)C5(C(=O)Nc6ccc(F)cc6)CC5)cc4F)c3s2)nc1 [Sitravatinib (MGCD516)] | 4.2 | 7.38 | 4.89 | -0.17 | 3.69 | 0.72 | 0.85 | 6.78 | 0.58 | 4.17
COc1cc2c(c(OC)c1OC)-c1c(cc3c(c1OC)OCO3)CC(C)C(C)C2 (stereo not given) [Schisandrin B (Sch B)] | 0.01 | -0.07 | 0.21 | -0.06 | 0.19 | 0.19 | -3.57 | 0.18 | 0.24 | -0.05
CCCCNc1ncc(-c2ccc(CN3CCOCC3)cn2)c(NC2CCC(O)CC2)n1 (stereo not given) | 3.51 | 2.08 | 0.31 | -0.02 | 1.13 | 1.41 | 0.62 | 1.38 | 0.2 | 2.9
COc1ccc(-c2cc3c(C)nc(N)nc3n([C@H]3CC[C@H](OCCO)CC3)c2=O)cn1 | 0.74 | 0.7 | 0.3 | 0.31 | 0.17 | 0.57 | 0.34 | 0.57 | 0.45 | 0.16
C[C@@H](N)[C@H]1CC[C@H](C(=O)Nc2ccncc2)CC1 | 1.02 | 0.15 | 0.1 | 0.65 | 0.11 | 0.84 | 0.45 | 0.65 | 0.29 | -0.08
C[C@H](NC(=O)/C(C#N)=C/c1cccc(Br)n1)c1ccccc1 | -1.2 | -2.27 | -0.05 | -0.79 | -1.13 | -0.08 | -1.71 | 0.12 | -1 | -1.36
OC1CCC(Oc2cccc3cnc(Nc4ccc5nc[nH]c5c4)nc23)CC1 (stereo not given) | 5.55 | 6.21 | 1.42 | 0.31 | 7.5 | 4.16 | 10.3 | 5.98 | 1.07 | 3.63
CCS(=O)(=O)N1CCN(c2ccc(Nc3ncc(C(N)=O)c(NC4CC4)n3)cc2)CC1 | 5.29 | 1.8 | 1.08 | 0.55 | 3.61 | 2.53 | 4.63 | 1.17 | 1.11 | 5.37
C=CC(=O)Nc1ccc2ncnc(Nc3ccc(OCc4cccc(F)c4)c(Cl)c3)c2c1 | 4.44 | 7.88 | 3.29 | 2.47 | 2.59 | 3.8 | 3.44 | 3.63 | 0.29 | 6.13
